HT1080 IDH1KD tx: qHTS for induction of synthetic lethality in tumor cells producing 2HG: qHTS for the HT-1080-IDH1KD cell line; hit rate 2% among 360,000; HT-1080 IDH1 knockdown viability, ATP luminescence, 48 h; Potency, µM (titrated, usually from 46.1 µM), inactives show at the top dose activity, negative = toxicity, hits mostly cytotoxic;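 note: 0% = DMSO wells and -100% = cell-free medium wells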
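Luminescent ATP read-out (CellTiter-Glo, 10 min at room temperature) after 48 h compound exposure at 37 °C gave viability of IDH1-knockdown HT-1080 cells. Activity was normalised to DMSO and cell-free wells, then fitted as concentration-response curves.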
TDP1 cell noCPT: qHTS for Inhibitors of human tyrosyl-DNA phosphodiesterase 1 (TDP1): qHTS in cells in absence of CPT; DT40 Tdp1-/- hTDP1 cells, no CPT, ATP luminescence, 48 h; Potency, µM (series often up to 46.2 µM), for inactives: top-dose activity change, negative = growth inhibition, most hits filed as inhibitors; hit rate 15% among 420,000; AID 686978, 2013; note: nearly all actives have a fitted effect of over 55% in size
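Stably hTDP1-transfected Tdp1-null chicken DT40 cells were treated with library compounds minus camptothecin and grown for at least 48 hr at 37 °C, after which cellular ATP was quantified by luminescence.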
TDP1 cell CPT: qHTS for Inhibitors of human tyrosyl-DNA phosphodiesterase 1 (TDP1): qHTS in cells in presence of CPT; chicken DT40 Tdp1-/-;hTDP1 cells + 20 nM CPT, ATP luminescence, 48 h; Potency, µM (titrated, usually from 46.2 µM), for the others: at the top dose activity change, negative = growth inhibition, most hits filed as inhibitors; hit rate 12% among 420,000; AID 686979, 2013; note: nearly all actives have a fitted effect of over 55% in size
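Chicken DT40 Tdp1-/- cells complemented with human TDP1, 400 cells/well, exposed to compounds plus 20 nM camptothecin for at least 48 h at 37 C; viability read as ATP content by CellTiter-Glo luminescence.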
HT1080NT lethal: qHTS for induction of synthetic lethality in tumor cells producing 2HG: qHTS for the HT-1080-NT fibrosarcoma cell line | Potency, µM (titrated, usually from 46.1 µM), inactives show at the highest dose activity, negative = less viability, actives largely listed as cytotoxic | HT-1080-NT fibrosarcoma viability, CellTiter-Glo ATP luminescence, 48 h | hit rate 1.6% among 360,000 | AID 686970, 2013;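 note: NT is the 2HG producing partner of a matched IDH1 knockdown line; 0% = DMSO-treated cells and -100% = media-only wells without cells; nearly all actives have a fitted effect of over 55% in size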
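Read-out is CellTiter-Glo luminescence after 10 minutes at room temperature, following 48 hours' compound treatment of HT-1080-NT cells (750 cells/well, RPMI, 5% FBS, 37 degrees C).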
KB-3-1 tox: qHTS assay for MDR1-selective chemotherapeutics: Primary screen using the parental adenocarcinoma cell KB-3-1. KB-3-1 viability, CellTiter-Glo ATP luminescence, 72 h. Potency, µM (doses to about 46.1 µM), most hits filed as cytotoxic. hit rate 1.4% among 400,000; note: nearly all actives have a fitted effect of over 60% in size
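Parental KB-3-1 adenocarcinoma cells in phenol-red-free DMEM with 10% FBS were pin-treated with compounds at several concentrations, incubated 72 h at 37 °C, and viability read by CellTiter-Glo luminescence; concentration-effect curves were fitted after normalization.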
KB-V1 cytotox: qHTS assay for MDR1-selective chemotherapeutics: Primary screen using the drug-selected MDR subline cells KB-V1 | hit rate 3.4% among 400,000 | AID 1347076, 2019 | Potency, µM (series often up to 46.1 µM), actives largely listed as cytotoxic | KB-V1 MDR cells viability, CellTiter-Glo, 72 h; note: nearly all actives have a fitted effect of over 60% in size
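KB-V1 MDR subline cells in DMEM (phenol-red free, 10% FBS) exposed to compounds in qHTS concentration series for 72 h at 37 degrees C. Viability read by CellTiter-Glo luminescence; concentration-effect curves fitted after normalization and correction.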
* marks the source's active call; other numbers are inactive results; i = inactive; ? = inconclusive; . = no result given; [ ] = dose if it differs, or a comment. Sampled rows, rich in hits. Any-hit rate of the full collection: about 19%. Calls come from the whole dose curve; as a rule, active = well fitted curve in the direction sought with a large enough effect; inconclusive = small, poorly fitted or top-dose-only effect, or another doubt; inactive = no such curve, though single readings can be large; an effect the other way counts as inactive or inconclusive. Unless noted, % is set by controls: 0 for no effect and ±100 for the full control effect; potency is the fitted concentration of half-maximal effect.

SMILES | HT1080 IDH1KD tx | TDP1 cell noCPT | TDP1 cell CPT | HT1080NT lethal | KB-3-1 tox | KB-V1 cytotox
Cc1nn(-c2ccccc2)c2c1N(CCCC(=O)NC(C)c1ccccc1)C(=O)CS2 (configuration not stated) | . | ? | 15µM* | . | i | i
Cc1sc2nc(CSCC(=O)Nc3ccc(Cl)cc3F)[nH]c(=O)c2c1C | -4% | -4% | 3% | -3% | i | ?
CC1(C(=O)NCc2ccccc2Br)CCN1Cc1ccc(-c2ccccc2)o1 (configuration not stated) | ? | ? | ? | ? | 5.2µM* | 21µM*
Cc1cc(C(=O)N2CCC2(C)C(=O)Nc2cccc3ccccc23)nn1C (configuration not stated) | 2% | ? | ? | 13% | i | i
NS(=O)(=O)c1ccc(NC(=S)NCc2ccco2)cc1 | 8% | -17% | -23% | 9% | i | i
Cc1ccc2occ(/C=N/NC(=O)c3ccccc3Br)c(=O)c2c1 | -5% | -28% | ? | -4% | i | i
O=C(CCn1c(=O)c2cccn2c2ccc(F)cc21)NCCc1ccc(Cl)cc1 | . | 15µM* | ? | . | . | .
CCSc1nnc(NC(=O)c2csc(C)c2)s1 | ? | -11% | -16% | 18%[9.24 µM] | i | i
COc1ccc(-c2cc(C(=O)N/N=C(\C)c3ccco3)c3ccccc3n2)c(OC)c1 | ? | ? | ? | -21% | i | i
O=C(NCc1nnc2n1CCN(Cc1cc(F)cc(F)c1)CC2)c1cccc(F)c1 | . | 4.6µM* | 4.1µM* | . | . | .
Cc1nc2cc(-c3cccc(F)c3)nn2c(C)c1CCC(=O)NCCc1ccccc1 | . | ? | 26µM* | . | i | i
COc1ccc(-c2oc3c(c2C#CCCCCO)C(OCCO)CC3)cc1 (configuration not stated) | -23% | ? | ? | -14% | i | i
C[C@@H](CN1CCC[C@H]1CN1C(N)=NC[C@@H]1Cc1ccccc1)N1C[C@@H](Cc2ccccc2)N(CCc2ccc(Cl)c(Cl)c2)C1=N | -6% | ? | ? | 6% | ? | ?
Cc1cccc(Oc2nc(-c3ccccn3)nc3ccccc23)c1 | 16µM* | 1µM* | 1.2µM* | ? | i | ?
CCCCOC(=O)c1[nH]c2c(c1C)C(=O)CC(c1cc(OC)c(OC)c(OC)c1)C2 (configuration not stated) | -20% | 5.2µM* | 6.5µM* | -3% | i | i
c1ccc2c(NC3CCCC3)nnc(NC3CCCC3)c2c1 | -30% | 16µM* | ? | -18% | i | i
CCOC(=O)c1sc2ccccc2c1S(=O)(=O)N1CCN(c2cccc(C)c2C)CC1 | . | ? | ? | . | i | i
Cc1ccc(S(=O)(=O)N(C)c2ccc(C(=O)NCC(c3ccco3)N3CCCC3)cc2)cc1 (configuration not stated) | -9% | 16µM* | ? | 0% | i | i
CCOC(=O)c1c(C)oc2nc(C)nc(NCc3ccc(OC)cc3)c12 | . | ? | ? | . | i | i
Cc1cc(C)n(-c2cccc(C(=O)NCC3Cc4cccc(-c5cccnc5)c4O3)c2)n1 (configuration not stated) | . | 15µM* | ? | . | . | .
COc1ccc(/C=C/C(=O)Nc2cccc(S(=O)(=O)NC3=NCCCCC3)c2)cc1 | -1% | 23µM* | ? | -1% | ? | ?
CCCS(=O)(=O)NC(=O)C1(C)CCCN(C(=O)c2cc(C)nn2C(C)(C)C)C1 (configuration not stated) | 20% | 8% | 8% | 0% | i | i
CCCCCCc1cc2cc(C(=O)Nc3cccc(OC)c3)c(=O)oc2cc1O | 5% | 3.7µM* | 2.6µM* | 9% | 7.3µM* | 6.5µM*
Cc1ccc(Cl)cc1N1CCN(C(=O)c2ccc(CN3CCOCC3)cc2)CC1 | -5% | ? | ? | 10% | i | i
COc1ccc(NC(=O)C2=C(C)C(=O)OC23CCC(C)CC3)c(OC)c1 (configuration not stated) | 3% | ? | ? | -1% | i | i
SMILES | HT1080 IDH1KD tx | TDP1 cell noCPT | TDP1 cell CPT | HT1080NT lethal | KB-3-1 tox | KB-V1 cytotox
CC(C)CC1C(=O)N(Cc2cn(CC3CCCCC3)nn2)CCS(=O)(=O)N1Cc1ccc(-c2cccc(C#N)c2)cc1 (configuration not stated) | -9% | ? | 21µM* | -1% | i | i
Cc1cccc2sc(N(CCCN(C)C)C(=O)c3cc4ccccc4oc3=O)nc12 | -21% | ? | 23µM* | -15% | i | i
COc1ccccc1Nc1nc(-c2ccc([N+](=O)[O-])cc2)nc2ccccc12 | 3% | ? | ? | 3% | i | i
Cc1cc(C)cc(Oc2cc(NC(=O)c3cn(C)nc3C)cc([N+](=O)[O-])c2)c1 | ? | 1.4µM* | 2.2µM* | ? | i | i
Brc1ccc(CSc2nnc(Cc3c[nH]c4ccccc34)o2)cc1 | -21% | ? | ? | -5% | i | 18µM*
Cc1cccc2c1-c1sc(C(=O)N3CCN(c4ccccc4)CC3)cc1CO2 | . | 16µM* | 8.2µM* | . | i | i
O=C1c2ccccc2C(c2nnnn2Cc2ccccc2)N1CCCN1CCOCC1 (configuration not stated) | 4% | -13% | 4% | 0% | i | i
O=C1Nc2ccccc2/C1=C\C(=O)c1ccccc1 | ? | 2.1µM* | 2.9µM* | 18µM* | i | i
O=Cc1cnc2ccccc2c1-c1ccccc1 | 2% | 23µM* | ? | -14% | i | i
CCOc1ccccc1NC(=O)c1ccccc1-c1ccccc1 | 2% | 23µM* | ? | -3% | i | i
[N-]=[N+]=N[C@@H](CCN1CC[C@H](NC(=O)OCc2ccccc2)CCC1=O)c1ccccc1 | -6% | ? | ? | -4% | i | ?
CSc1ncnc2c1ncn2CCCNCc1ccc(C)o1 | 13% | -29% | 0% | -3% | i | i
Cc1nc2ccccc2c(=O)n1NC(=O)c1ccco1 | 20% | -5% | 0% | 13% | i | i
